MBNL1 CUG block: inhibitors of human MBNL1 binding to CUG repeat RNA. Q9NR56. AID 2675. TR-FRET MBNL1-His/biotin-(CUG)12 binding, 665/545 ratio. hit rate 0.036% among 280,000. Potency, µM (top dose mostly 57.5 µM), usual class: inhibitors; active means well fitted inhibition curve with a large enough effect in the signal ratio, with a control signal flat, not every such curve was filed as active; inconclusive means small, poorly fitted or top-dose-only effect, or effect the other way, or a change in a side signal; inactive means no such curve, though single readings can be large or run the other way; the % refers to the signal ratio
Target sequence (Q9NR56 whole entry, looked up): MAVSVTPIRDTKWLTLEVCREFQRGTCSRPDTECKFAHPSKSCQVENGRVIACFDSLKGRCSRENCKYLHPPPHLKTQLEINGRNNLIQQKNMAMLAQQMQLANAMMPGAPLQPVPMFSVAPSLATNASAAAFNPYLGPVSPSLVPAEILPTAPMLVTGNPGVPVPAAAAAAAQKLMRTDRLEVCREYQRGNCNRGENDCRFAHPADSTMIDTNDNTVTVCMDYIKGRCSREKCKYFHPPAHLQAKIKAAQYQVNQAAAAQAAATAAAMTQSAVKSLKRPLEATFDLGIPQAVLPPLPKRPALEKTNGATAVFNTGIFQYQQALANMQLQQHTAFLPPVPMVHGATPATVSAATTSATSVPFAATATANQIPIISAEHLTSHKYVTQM
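Ratiometric TR-FRET (665 over 545 nm, excitation 340 nm) tracks disruption of MBNL1-His/biotin-(CUG)12 complex after 60 min at room temperature, with compounds at 92 nM to 58 uM final.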
TDP-43 yeast inh: inhibitors of TDP-43 toxicity in yeast. TDP-43 expressing yeast growth rescue, BacTiter-Glo, 24 h. Potency, µM (doses to about 46.1 µM), actives largely listed as activators. hit rate 1.8% among 410,000; further: nearly all actives have a fitted effect of over 50% in size
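Growth rescue of TDP-43-toxic yeast measured as ATP luminescence (BacTiter-Glo). Cells grown to mid-log in raffinose, induced in galactose at OD600=0.02, exposed to compound 24 hr at 30 deg C.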
Abeta yeast res: A-beta toxicity reversal in yeast | yeast expressing A-beta42, growth rescue, OD600, 48 h; response scale: 0% DMSO, 100% iron-clioquinol control | Potency, µM (doses to about 46.1 µM), actives largely listed as activators | hit rate 0.063% among 410,000; further: nearly all actives have a fitted effect of over 55% in size
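Yeast A-beta toxicity model in growth medium with pinned compounds, 48 h at 30 C; growth read as absorbance at 600 nm. Normalized to FeCl3/clioquinol equimolar mix (positive) and DMSO (negative).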
FUS suppressor: suppressors of FUS proteinopathy in yeast. S. cerevisiae FUS-expressing, growth rescue, OD600, 24 h. Potency, µM (series often up to 76.6 µM), actives largely listed as activators. hit rate 0.24% among 390,000. AID 1347120; further: nearly all actives have a fitted effect of over 55% in size
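Steps: raffinose overnight preculture; dilution to OD 0.005 in 2% galactose minimal medium; compound addition (concentration series); 24hr at 30C, 99% humidity; absorbance read at 600 nm.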
aSyn rescue: inhibitors of alpha-synuclein toxicity in yeast | Yeast expressing alpha-synuclein, growth rescue, BacTiter-Glo, 24 h | Potency, µM (doses to about 46.1 µM), hits mostly activators | hit rate 0.14% among 370,000; further: nearly all actives have a fitted effect of over 65% in size
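Readout is rescue of growth in alpha-synuclein-expressing yeast, so inhibitors of toxicity appear as activators. Growth after 24 hr at 30 deg C in galactose medium is quantified by luminescence.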
Glioma ERSR ind: inducers of ER stress response in human glioma cells. hit rate 0.02% among 420,000. Potency, µM, most hits filed as activators. U87-MG GRP78 promoter luciferase reporter, 16 h; further: series mostly up to about 76 µM; nearly all actives have a fitted effect of over 35% in size
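ERSR induction read as luciferase luminescence (Bright-Glo, 10 min at room temperature) in stably transfected human U87-MG glioma cells exposed to compounds for 16 h, using GRP78 as sensor.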
Hits are given with their value; n = inactive; u = inconclusive; x = no result shown; ! = not confirmed by another sample; [ ] = dose if it differs, or a comment. This is a sample that favours compounds with a hit; in the whole collection about 2% have one here. Unless noted, the call rests on the fitted dose curve; in most records, active means well fitted curve in the direction sought with a large enough effect; inconclusive means small, poorly fitted or top-dose-only effect, or another doubt; inactive means no such curve, though single readings can be large; an effect the other way counts as inactive or inconclusive.

SMILES	MBNL1 CUG block	TDP-43 yeast inh	Abeta yeast res	FUS suppressor	aSyn rescue	Glioma ERSR ind
COc1ccc(COC(=O)C2CCN(S(=O)(=O)c3ccc(F)cc3)CC2)cc1	x	n	n	n	n	n
Cc1cc(C(=O)NCc2nc(-c3ccccc3NC(=O)C3CCCO3)oc2C)nc(C)n1 (configuration not stated)	x	x	x	x	x	n
O=S(=O)(Nc1ccc(C(O)(C(F)(F)F)C(F)(F)F)cc1)c1cccc2ccccc12	x	35µM	n	n	n	n
O=C(Nc1ccccc1)Nc1cccc2cccnc12	n	7.1µM	n	n	n	n
COc1ccc(CCNc2nccn(-c3ccc(C)c(C)c3)c2=O)cc1OC	x	n	n	n	x	n
COC1=C(Nc2ccc(C)cc2)C(=O)c2ccccc2C1=O	u	10µM	n	x	n	n
COc1ccc(-c2nnc(SCc3csc(N)n3)n2C)cc1	n	n	n	n	n	n
Cc1c(C(=O)O)oc2c1-c1nn(Cc3ccccc3Cl)cc1CC2	x	16µM	n	n	x	x
Cc1ccc(N2CCN(C(=O)c3c(C)oc4ncnc(N5CCOCC5)c34)CC2)c(C)c1	x	u	n	n	x	n
CC(C)CCNC(=S)Nc1ccc(Br)cc1	n	u	n	x	n	n
CC(C)(C)N1C(=O)[C@H]2[C@@H](c3ccc(Br)cc3)N3C(=O)N(c4cccc(Cl)c4)C(=O)[C@@]3(Cc3ccccc3)[C@H]2C1=O	x	n	n	12.6µM	n	n
O=c1c2ccccc2nc(-c2ccccc2)n1Cc1ccccc1	n	22.4µM	n	n	n	n
Cc1ccccc1NC(=S)NC(=O)/C=C/c1ccco1	n	10µM	n	8.9µM	n	n
CC(C)c1nc2cccnc2n1C1CCN(C(=O)Cn2cccn2)CC1	x	x	x	x	x	n
Nc1c(-c2ccc(Cl)cc2)cnn1-c1cccc([N+](=O)[O-])c1	u	n	n	n	n	n
CC(=O)c1ccc(F)c(-c2cc(C)cc3c2OC(CNC(=O)c2csc(C)n2)C3)c1 (configuration not stated)	x	x	x	x	x	n
CC(C)(C)OC(=O)CNC(=O)c1[nH]cnc1C(=O)NC1CCN(C(=O)OC(C)(C)C)CC1	n	n	n	u	n	n
CCOC(=O)[C@]12CCCC=C1N(CCC1=CCCCC1)C(=O)[C@H](CC(=O)NCC1CCCCC1)C2	x	22µM	n	u	n	x
CCN1CCN(c2c(/C=C3\SC(=S)N(Cc4ccco4)C3=O)c(C)c(C#N)c(=O)n2C)CC1	n	n	n	22µM	n	n
COC(=O)[C@]12C[C@H](CC(=O)N3CCOCC3)C(=O)N(Cc3ccco3)C1=C[C@H](C(C)(C)C)O[C@@H]2C	x	x	x	n	x	x
O=C(C1CCCN(c2ncnc3c2nc2n3CCCCC2)C1)N1CCN(c2cccc(Cl)c2)CC1 (configuration not stated)	n	20µM	x	u	n	n
C=CCNC(=S)NNC(=O)c1ccc(C)c(Cl)c1	n	x	n	n	n	n
O=C(Nc1ccc(Cl)cc1)c1cc2c(cc1O)[nH]c1ccccc12	n	4µM	n	n	n	n
O=c1sc2ccccc2n1CCOc1ccccc1	n	11µM	n	n	n	u
C=c1[nH]cc(C(C)c2c(C)n(C)c3ccccc23)/c1=C/C (configuration not stated)	x	x	x	n	x	x
SMILES	MBNL1 CUG block	TDP-43 yeast inh	Abeta yeast res	FUS suppressor	aSyn rescue	Glioma ERSR ind
NC(=Nc1cccc(F)c1)NC(=O)OCc1ccccc1	x	x	x	n	x	x
CC(C)c1ccc(NC(=O)CSC2=Nc3ccccc3C3=NC(CC(=O)NC4CCCCC4)C(=O)N23)cc1 (configuration not stated)	x	n	n	32µM	x	n
CCOc1ccccc1C(=O)Nc1cccc2ccc(C)nc12	x	20µM	n	n	x	x
CO[C@H]([C@H](C)/C=C/N(C)C=O)[C@@H](C)C(=O)CC[C@H](C)[C@H](O)[C@H](C)[C@H]1OC(=O)/C=C/C(C)=C/C[C@H](O)C[C@@H]2C=CC[C@@H](C[C@H](OC)[C@@H](C)[C@@H](OC)C[C@@H](OC)[C@@H]1C)O2	x	x	x	14µM	x	x
Cc1csc2nc(-c3cccc(NC(=O)c4ccccc4Cl)c3)cn12	x	20µM	n	u	n	n
CCCCCCC(=O)O	x	n	n	n	n	n
N/C(=N\OC(=O)CCCc1ccccc1)c1ccc([N+](=O)[O-])cc1	u	22µM	n	x	n	n
O=C(CN1CCCc2ccccc21)NCc1ccc2c(c1)OCO2	n	11µM	n	n	n	n
Nc1nonc1-n1nnc(C(=O)N/N=C/c2ccc(O)cc2)c1COc1ccc(F)cc1	n	n	n	n	n	n
COc1ccc(CCNC(=O)CCN2C(=O)COc3ccccc32)cc1OC	n	n	n	n	n	n
COC(=O)c1sc(=S)n(Cc2ccccc2)c1C	n	u	n	n	n	n
Cc1ccn(CCC(=O)N2CCOc3ccc(C(O)C4CCCCC4)cc3C2)n1 (configuration not stated)	x	x	x	x	x	n
Cc1nonc1C(=O)N/N=C/c1ccc(O)c(O)c1	n	n	n	n	n	35.5µM
CCCCN(C)C(=O)c1oc(=O)c2ccccc2c1-c1ccc(C)cc1	x	x	x	n	x	x
CCC(C)(C)n1nnnc1C(c1cc2cc(C)cc(C)c2[nH]c1=O)N1CCN(Cc2ccc3c(c2)OCO3)CC1 (configuration not stated)	n	n	n	x	n	n
O=C(Nc1ccc(N=Nc2ccccc2)c(NC(=O)C2CCCO2)c1)C1CCCO1 (configuration not stated)	u	14µM	n	u	n	n
COc1ccc(C2=C(c3ccccc3)OC(OC)c3cc(F)ccc32)cn1 (configuration not stated)	x	15.8µM	u	n	u	x

From PubChem
